The source made the active and inactive calls.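 Rule for the calls, unless noted: active = primary screen hit whose calcium fluorescence ratio, in both repeats, exceeds the weak agonist control mean by 3 SD; inactive = the rest.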
These compounds were tested on TRPC4 (transient receptor potential cation channel C4 beta), mouse (assay: positive allosteric modulators of mouse TRPC4, confirmation, cell-based, second round, Fluo-4, HEK293 TRPC4beta/mu-opioid, 1 µM (AID 2554;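 active = primary screen hit whose fluorescence ratio, in both repeats, exceeds the weak agonist control mean by 3 SD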)). Conditions: DAMGO EC20, Fluo-4 calcium flux, at 1 µM.

outcome, inactive:
Cc1cc(/C=C2/C(=N)N3C(=NC2=O)SN=C3S(C)(=O)=O)c(C)n1-c1ccccc1F
Cc1ccc(O)c(CNc2nc3ccccc3[nH]2)c1
CC(Oc1ccc(Cl)cc1Cl)c1nc(-c2ccccn2)no1 (stereo not drawn)
Fc1ccccc1COc1ccccc1CNCc1ccncc1
CC12CC3(C)CC(C)(C1)CC(NC(=O)N1CCCC1)(C2)C3
Clc1cccc(COn2c(-c3ccc(Cl)cc3Cl)nc3ncccc32)c1
CC1CCN(CCCOc2ccc(OCc3ccccc3)cc2)CC1
CCN(CC)C(=O)C1CCCN(Cc2cccc(Oc3ccccc3)c2)C1 (stereo not drawn)
O=C(O)c1ccc(NC(=S)NC(=O)c2ccc(-c3ccccc3)cc2)cc1
Cc1ccc(C)c2[nH]c(=O)c(CN(Cc3nnnn3C3CCCCC3)CC3CCCO3)cc12 (stereo not drawn)
CC(C)CN(CC(C)C)c1nc(N)c(C#N)c(CC#N)c1C#N
CC(C)Oc1cccc(C(=O)C2CCCN(Cc3cnn(C(C)C)c3)C2)c1 (stereo not drawn)
Cc1ccc(O)c(Sc2cc(C)ccc2O)c1
Cc1cccc(Cn2c(C(C)(C)C)cc3cccnc32)c1
Cc1cc(N2CCC(C)CC2)nc2cccc(O)c12
CSCCNCc1cn(-c2ccc(F)cc2F)nc1-c1ccccc1C
CC(/C=C1\SC(=S)N(C(C(=O)O)C(C)C)C1=O)=C\c1ccccc1 (stereo not drawn)
CCN(CC)CCn1c2ccccc2c2cnc(N)c(C#N)c21
CCOC(=O)C1CCN(CC(O)COc2ccc(C(C)(C)C)cc2)CC1 (stereo not drawn)
CCOC(=O)c1oc2ccccc2c1CN1CCCCC1
CC(C)Cc1cc(CN2CCCC(CO)(Cc3cccc(Cl)c3)C2)[nH]n1 (stereo not drawn)
CCCCOc1ccc(CSCCN=C(N)N)cc1
N#Cc1c(NC(=O)C2CC(Cl)=CCC2C(=O)O)sc2c1CCCCC2 (stereo not drawn)
Cc1ccccc1C(=O)NC1CC2CCC(C1)N2Cc1ccccc1 (stereo not drawn)
COc1ccc(/C=C2\SC(=S)N(C(Cc3ccccc3)C(=O)O)C2=O)cc1 (stereo not drawn)
Cc1cc(NCc2ccccc2)nc(N2CCOCC2)n1
CCCc1nc(SC2CCCC2)c2c(=O)n(C)c(=O)n(C)c2n1
Fc1ccccc1Sc1ccccc1CNC1=NCCN1
CCc1nc2ccccc2n1Cc1ccccc1OC
CSc1nc(N2CCOCC2)c2c3c(sc2n1)CCCC3
COc1cccc(CNC(=O)CCC2CCCN(Cc3cc(Cl)ccc3O)C2)c1 (stereo not drawn)
CCOC(=O)C1(Cc2ccccc2C)CCCN(Cc2ccc(NC(C)=O)cc2)C1 (stereo not drawn)
CCn1c(NCc2c[nH]c3ccccc23)nc2ccccc21
O=C(c1ccc2c(c1)OCO2)C1CCCN(Cc2ccccc2OC(F)F)C1 (stereo not drawn)
CC(C)(C)c1cc2cccnc2n1Cc1ccccc1
Cc1cccc(C)c1-n1cccc1/C=C1\SC(=S)N(c2cccc(C(=O)O)c2)C1=O
COc1ccc2nc(NCc3ccccc3)[nH]c2c1
Cc1ccc(C(=O)NC(=S)Nc2c(C)ccc3nsnc23)cc1
Cc1ccccc1N1CC(O)(c2cccs2)[N+]2=C1CCCC2 (stereo not drawn)

The compounds below were run on TRPC4 beta (transient receptor potential cation channel C4), mouse (assay: positive allosteric modulators of mouse TRPC4, confirmation, cell-based, Fluo-4, HEK293 TRPC4beta/mu-opioid (AID 2555)). Conditions: DAMGO EC20, Fluo-4 calcium flux, at 10 µM.

outcome, inactive:
Cc1cc(/C=C2/C(=N)N3C(=NC2=O)SN=C3S(C)(=O)=O)c(C)n1-c1ccccc1F
Cc1ccc(O)c(CNc2nc3ccccc3[nH]2)c1
CC(Oc1ccc(Cl)cc1Cl)c1nc(-c2ccccn2)no1 (stereo not drawn)
Fc1ccccc1COc1ccccc1CNCc1ccncc1
CC12CC3(C)CC(C)(C1)CC(NC(=O)N1CCCC1)(C2)C3
Clc1cccc(COn2c(-c3ccc(Cl)cc3Cl)nc3ncccc32)c1
CC1CCN(CCCOc2ccc(OCc3ccccc3)cc2)CC1
CCN(CC)C(=O)C1CCCN(Cc2cccc(Oc3ccccc3)c2)C1 (stereo not drawn)
O=C(O)c1ccc(NC(=S)NC(=O)c2ccc(-c3ccccc3)cc2)cc1
Cc1ccc(C)c2[nH]c(=O)c(CN(Cc3nnnn3C3CCCCC3)CC3CCCO3)cc12 (stereo not drawn)
CC(C)CN(CC(C)C)c1nc(N)c(C#N)c(CC#N)c1C#N
CC(C)Oc1cccc(C(=O)C2CCCN(Cc3cnn(C(C)C)c3)C2)c1 (stereo not drawn)
Cc1ccc(O)c(Sc2cc(C)ccc2O)c1
Cc1cccc(Cn2c(C(C)(C)C)cc3cccnc32)c1
Cc1cc(N2CCC(C)CC2)nc2cccc(O)c12
CSCCNCc1cn(-c2ccc(F)cc2F)nc1-c1ccccc1C
CC(/C=C1\SC(=S)N(C(C(=O)O)C(C)C)C1=O)=C\c1ccccc1 (stereo not drawn)
CCN(CC)CCn1c2ccccc2c2cnc(N)c(C#N)c21
CCOC(=O)C1CCN(CC(O)COc2ccc(C(C)(C)C)cc2)CC1 (stereo not drawn)
CCOC(=O)c1oc2ccccc2c1CN1CCCCC1
CC(C)Cc1cc(CN2CCCC(CO)(Cc3cccc(Cl)c3)C2)[nH]n1 (stereo not drawn)
CCCCOc1ccc(CSCCN=C(N)N)cc1
N#Cc1c(NC(=O)C2CC(Cl)=CCC2C(=O)O)sc2c1CCCCC2 (stereo not drawn)
Cc1ccccc1C(=O)NC1CC2CCC(C1)N2Cc1ccccc1 (stereo not drawn)
COc1ccc(/C=C2\SC(=S)N(C(Cc3ccccc3)C(=O)O)C2=O)cc1 (stereo not drawn)
Cc1cc(NCc2ccccc2)nc(N2CCOCC2)n1
CCCc1nc(SC2CCCC2)c2c(=O)n(C)c(=O)n(C)c2n1
Fc1ccccc1Sc1ccccc1CNC1=NCCN1
CCc1nc2ccccc2n1Cc1ccccc1OC
CSc1nc(N2CCOCC2)c2c3c(sc2n1)CCCC3
COc1cccc(CNC(=O)CCC2CCCN(Cc3cc(Cl)ccc3O)C2)c1 (stereo not drawn)
CCOC(=O)C1(Cc2ccccc2C)CCCN(Cc2ccc(NC(C)=O)cc2)C1 (stereo not drawn)
CCn1c(NCc2c[nH]c3ccccc23)nc2ccccc21
O=C(c1ccc2c(c1)OCO2)C1CCCN(Cc2ccccc2OC(F)F)C1 (stereo not drawn)
CC(C)(C)c1cc2cccnc2n1Cc1ccccc1
Cc1cccc(C)c1-n1cccc1/C=C1\SC(=S)N(c2cccc(C(=O)O)c2)C1=O
COc1ccc2nc(NCc3ccccc3)[nH]c2c1
Cc1ccc(C(=O)NC(=S)Nc2c(C)ccc3nsnc23)cc1
Cc1ccccc1N1CC(O)(c2cccs2)[N+]2=C1CCCC2 (stereo not drawn)

From PubChem BioAssay
